According to the supplement of paper PMC6555819:

Experiments:
Test in all cases: PBM binding z-score (relative to random genomic background probes); higher = stronger binding; sequences stand for … in GC…GCGATTGACAGCGTAGAATGAAGG
[1] = tested on: FXR:RXRa (NR concentration 270 nM, RXRa partner concentration 90 nM)
Summary of the method: (§1)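 Probes were double-stranded and carried 34-nt variable regions with direct-repeat seeds, single-nucleotide variants, half-site ablations and random human genomic background sequences, printed on custom Agilent 4×180K protein-binding microarrays. Arrays were incubated 1 h with ligand-free nuclear receptor dimers in PBS pH 7.4, 2% milk, 0.02% Triton X-100, 1 mM DTT, 0.2 mg/mL BSA and 0.4 mg/ml salmon testes DNA. Antibodies against each partner (one per run) detected binding, and scanned fluorescence was regression-normalized. Binding z-scores use the random background probes as reference.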

[2] = tested on: LXRa:RXRa (NR concentration 270 nM, RXRa partner concentration 90 nM)
Summary of the method: as §1

[3] = tested on: LXRa homodimer (NR concentration 270 nM)
Summary of the method: as §1

[4] = tested on: LXRb:RXRa (NR concentration 270 nM, RXRa partner concentration 90 nM)
Summary of the method: as §1

[5] = tested on: LXRb homodimer (NR concentration 270 nM)
Summary of the method: as §1

[6] = tested on: PPARa:RXRa (NR concentration 270 nM, RXRa partner concentration 90 nM)
Summary of the method: as §1

[7] = tested on: PPARg:RXRa (NR concentration 180 nM, RXRa partner concentration 90 nM)
Summary of the method: as §1

[8] = tested on: PPARg:RXRa 270nM:90nM, anti-RXR (NR concentration 270 nM, RXRa partner concentration 90 nM)
Summary of the method: as §1

[9] = tested on: PPARg:RXRa 30nM:10nM, anti-RXR (NR concentration 30 nM, RXRa partner concentration 10 nM)
Summary of the method: as §1

[10] = tested on: PPARg:RXRa 90nM:30nM, anti-RXR (NR concentration 90 nM, RXRa partner concentration 30 nM)
Summary of the method: as §1

[11] = tested on: PPARg:RXRa DBDmut IVT, anti-RXR (DBD mutation: RXRa K156A/R161A, NR concentration 270 nM, RXRa partner concentration 90 nM)
Summary of the method: as §1

[12] = tested on: PPARg:RXRa IVT, anti-PPARg (NR concentration 270 nM, RXRa partner concentration 90 nM)
Summary of the method: as §1

[13] = tested on: PPARg DBDmut:RXRa IVT, anti-PPARg (DBD mutation: PPARg1 K132A/R137A, NR concentration 270 nM, RXRa partner concentration 90 nM)
Summary of the method: as §1

[14] = tested on: PPARg DBDmut IVT, anti-PPARg (DBD mutation: PPARg1 K132A/R137A, NR concentration 270 nM)
Summary of the method: as §1

[15] = tested on: PPARg homodimer (NR concentration 180 nM)
Summary of the method: as §1

[16] = tested on: PXR:RXRa (NR concentration 270 nM, RXRa partner concentration 90 nM)
Summary of the method: as §1

[17] = tested on: PXR homodimer (NR concentration 270 nM)
Summary of the method: as §1

[18] = tested on: RARa:RXR (NR concentration 270 nM, RXRa partner concentration 90 nM)
Summary of the method: as §1

[19] = tested on: RARa homodimer (NR concentration 270 nM)
Summary of the method: as §1

[20] = tested on: RARb:RXRa (NR concentration 270 nM, RXRa partner concentration 90 nM)
Summary of the method: as §1

Sequence	PBM binding z-score [1]	PBM binding z-score [2]	PBM binding z-score [3]	PBM binding z-score [4]	PBM binding z-score [5]	PBM binding z-score [6]	PBM binding z-score [7]	PBM binding z-score [8]	PBM binding z-score [9]	PBM binding z-score [10]	PBM binding z-score [11]	PBM binding z-score [12]	PBM binding z-score [13]	PBM binding z-score [14]	PBM binding z-score [15]	PBM binding z-score [16]	PBM binding z-score [17]	PBM binding z-score [18]	PBM binding z-score [19]	PBM binding z-score [20]
CGTCCAAGGTCAGGGTCAGTGAAAGAGACTCGAA	6.11	3.93	-0.0372	3.66	0.128	5.11	4.59	4.52	1.28	2.98	2.17	3.09	0.335	-0.416	2.66	3.7	0.71	4.22	1.34	5.2
TCGAGTAGGTTAGTCGGGGAATTCAGCCAACATA	-0.0396	-0.257	-0.394	-0.065	-0.946	0.287	-0.188	0.615	0.883	0.675	2.15	1.62	-0.453	-0.828	-0.2	-0.311	-0.47	-0.102	-0.0152	-0.105
GCTTGTAGATCAATGTTAAGAAAGACTAAGCTAA	-0.421	-0.43	-0.434	-0.517	-0.377	-0.584	-0.00589	-0.385	-0.425	-0.416	1.38	0.377	-0.235	0.113	-0.551	-0.629	-0.348	-0.432	-0.306	-0.399
ACTAGTTGGTCAGCTGTGGTCACACACAATTCGG	0.168	-0.0982	-0.159	-0.0787	-0.362	0.0515	0.536	0.0705	-0.147	-0.158	1.14	0.902	0.0939	0.115	0.101	0.312	-0.402	0.442	0.116	1.23
GTACCAAGGTGAACAGGTCGTTGATGAGTAGGCG	0.658	0.647	-0.308	0.422	-0.997	2.34	1.64	1.88	0.3	1.02	1.79	3	-0.0563	-0.667	0.811	0.437	-0.13	1.38	-0.00415	2.09
TCGAGTAAGTTAGGGGCATTCAGAATGGCGTCGA	0.474	0.581	-0.298	0.52	-1.13	0.686	-0.191	0.338	1.03	0.613	0.867	-0.26	-1.43	-0.704	0.141	0.512	0.0747	0.66	-0.608	0.456
ATCTCTAGGTAAAGTGCAGTGAAAGATCGATAGA	0.236	0.336	-0.00202	-0.0786	0.221	0.525	0.843	2.05	0.6	1.67	2.44	1.95	0.431	0.336	0.363	-0.0343	0.194	0.372	0.333	0.504
ATCTCTAGGTAACCAAGTACAGTGAATGCCGAAC	0.125	0.246	0.247	0.353	0.673	0.645	0.752	0.425	0.0273	0.341	3.29	3.07	1.88	1.42	0.713	0.0867	0.597	-0.0145	1.1	0.347
ATATGTAGGTTACATCCGGGTCATGCAGGCTATG	2.18	3.82	0.802	2.38	0.427	4.45	6.06	5.18	2.64	4.3	7.41	7.25	2.04	1.91	1.38	3.26	0.751	3.55	0.629	2.36
TCGAATAGGTTAGGGGCATTCAGAATGGCGTCGA	0.35	0.807	-0.0676	1.26	0.0688	1.49	0.443	2.13	2.93	2.56	1.9	0.68	-0.275	-0.57	0.452	0.695	0.0158	0.806	0.0673	1.5
AGTCAAAGTTCATCGAGGTAACGTAAGATATGCT	6.65	6	4.5	3.72	1.07	5.27	6.71	6.39	3.74	5.59	0.275	3.44	1.15	1.15	2.53	5.38	9.82	3.97	0.864	5.07
ACTTACGGGTCGACGAGGTTATAGCACGCGTATA	1.82	1.97	0.124	1.94	0.314	2.97	1.52	1.22	0.608	0.729	0.585	1.14	0.084	0.394	0.944	2.68	0.798	2.75	-0.198	1.82
TATTGTAGATCAAGCAGGTTAAGAAAGCCTGAGT	-0.385	0.0261	-0.0497	-0.0709	0.0382	0.359	-0.08	0.334	0.0668	0.218	0.302	1.02	0.542	0.816	0.0743	0.218	-0.248	0.378	0.348	-0.0192
TCGAGTAGGTGAGGGGCATTCAGAATGGCGTCGA	0.283	-0.0871	-0.49	1.21	0.881	1.47	1.99	3.31	1.98	2.63	3.64	3.75	-0.208	0.0293	0.149	0.21	-0.342	-0.0572	-0.832	0.965
CCTCGCAGGCCAGGGTCACTCAAGCATTTCGCTT	2.11	1.69	-0.251	2.06	-0.654	3.01	0.19	1.04	-0.771	0.0823	-0.539	0.241	-0.923	-1.57	1.02	2.49	-0.431	3.1	-0.222	2.54
ATCTTTAGGTAACCAAGTTCAGTGAATGCCGAAC	0.613	1.14	0.896	0.862	1.2	0.968	0.323	0.52	0.251	0.342	2.35	1.85	1.09	1.61	0.811	2.06	1.53	1	0.564	1.31
GCTGCTAAGTCAGGTTGGTCAGCTAACGGGTACG	-0.434	-0.657	-0.43	-0.836	-0.829	-0.794	-0.46	-0.678	-0.924	-0.942	-0.0465	-0.681	-1.49	-1.03	-0.201	-0.468	-0.643	-0.502	-0.643	-0.0361
GCTGCTAGGTCAGGTTGCTCAGCTAACGGGTACG	1.19	0.603	-0.362	0.238	-0.468	1.3	0.32	1.06	-0.602	0.106	2.92	2.01	-0.97	-0.836	0.251	-0.00315	-0.858	0.655	-0.624	3.17
ACTATTAGTTGGGACGAGGGCAACCGATAGGTTG	0.251	0.126	-0.235	0.0169	0.305	0.354	0.695	0.305	0.0129	0.225	-0.0902	0.659	0.777	0.502	0.934	0.478	0.579	0.451	0.563	1.03
GCAGAAAGGTGAAACGCAGGTAACTCAGGGTGGC	1.58	1.62	-0.633	0.912	-1.18	3.5	1.57	2.32	-0.0918	1.39	3.02	2.42	-0.00989	-0.405	0.213	0.633	-0.804	1.9	-0.501	2.88
TCGAGTAGGTTAGGCGCATTCAGAATGGCGTCGA	-0.434	-0.29	-0.682	-0.547	-1.16	0.216	-0.326	0.786	0.835	0.489	1.8	0.832	-1.24	-1.21	-1.2	-0.58	-0.715	-0.497	-1.02	0.105
CCTAGCAGTCCAGGGTCACTCAAGCATTTCGCTT	1.93	1.87	-0.123	2.26	-0.47	3.08	0.115	1.17	-0.788	0.355	-0.136	0.647	-1.3	-1.13	1.01	2.58	2.51e-05	3.02	-0.3	2.33
TATATTAGTTGATTAGGGCAACCGAAACAGCGGA	0.381	0.319	0.79	0.365	1.33	0.535	0.578	0.666	1.02	0.819	0.409	2.01	2.25	1.83	1.16	0.636	0.89	0.181	2.13	1.16
TGTCAAAGTTCAAAGGTAACCTAAGTATCCACAC	7.3	6.43	4.99	5.02	2.06	6.03	8.74	7.74	5.57	7.47	0.886	4.82	1.02	0.289	3	5.7	4.14	6.39	1.28	5.09
ACTATTGGTTGAGACGAGGGCAACCGATAGGTTG	0.496	0.289	-0.00418	0.08	0.0327	0.62	0.556	0.157	0.062	0.367	-0.0898	0.516	0.379	0.283	0.821	1.5	0.199	1.1	0.274	1.07
CGTCCAAGGTCAATGCTAGGTCAGTGGAAGCATT	6.99	5.73	3.02	3.78	0.891	4.81	4.07	4.24	1.28	3.23	3.31	3.57	-0.546	-0.435	5.36	4.87	1.99	6.1	1.39	5.17
GGAACGAGGGCATTCGAGATGATAGCATGGCGAT	0.866	0.444	-0.191	-0.035	-0.591	1.38	1.36	0.68	0.253	0.521	2.56	2.34	-0.145	-0.476	-0.199	0.623	0.0214	0.232	-0.236	1.72
CCTACTGGGCCACGAAAGATCATTGATTCAGTGA	-0.333	-0.132	-0.275	-0.437	-0.666	0.946	1.67	1.31	0.112	0.519	5.69	5.25	0.632	-0.411	0.215	-0.421	-0.111	-0.0697	-0.401	0.211
